Data published in PubChem BioAssay AID1159580 (chemical genetic matrix, 2015).
Several values for one entry are separate records, joined by “and”; a condition that tells them apart may be missing. Identical values can stand only once. Out of some 5,500 compounds screened, about 2,000 (36%) were called active. About 18% were inconclusive and are not listed. No stated cut-off is given here; in the data, active means normalized growth mostly below about 0.91 (no sharp cut-off); inconclusive means no clear call, values can overlap the other calls; inactive means mostly above about 0.92. This is one part of the list.

Test: chemical genetic growth profiling, strain panel (AID 1159580);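 further: tested at 20 µM; growth read once vehicle control cultures reached saturation at 30 °C; 1 = growth at the plate median or of vehicle wells; lower values mean less growth of the strain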
Conditions: growth OD

Measured: normalized growth

O=C1NC(O)=NC1(c1ccccc1)c1ccccc1
inactive: S. cerevisiae deletion strains, locus YJR075W, strain HOC1, hits give low values 1.01 | S. cerevisiae deletion strains, locus YKL009W, strain mrt4, hits give low values 1.01 | S. cerevisiae deletion strains, locus YKL068W, hits give low values 1.02 | S. cerevisiae deletion strains, locus YKL085W, strain MDH1 (second series), hits give low values 1 | S. cerevisiae deletion strains, locus YKL085W, strain MDH1, hits give low values 1 | S. cerevisiae deletion strains, locus YKL160W, strain elf1, hits give low values 1.03 | S. cerevisiae deletion strains, locus YKL190W, strain CNB1, hits give low values 1.01 | S. cerevisiae deletion strains, locus YKR001C, strain vps1, hits give low values 1.01 | S. cerevisiae deletion strains, locus YKR026C, strain gcn3, hits give low values 1.02 | S. cerevisiae deletion strains, locus YKR091W, strain srl3, hits give low values 1.02 | S. cerevisiae deletion strains, locus YLL001W, strain dnm1, hits give low values 1.02 | S. cerevisiae deletion strains, locus YLL026W, hits give low values 1.01 | S. cerevisiae deletion strains, locus YLL041C, strain sdh2, hits give low values 1.01 | S. cerevisiae deletion strains, locus YLR027C, strain aat2, hits give low values 1.02 | S. cerevisiae deletion strains, locus YLR039C, strain RIC1, hits give low values 0.995 | S. cerevisiae deletion strains, locus YLR058C, strain SHM2, hits give low values 1.01 | S. cerevisiae deletion strains, locus YLR102C, strain apc9, hits give low values 1.02 | S. cerevisiae deletion strains, locus YLR113W, strain HOG1, hits give low values 1.01 | S. cerevisiae deletion strains, locus YLR221C, strain rsa3, hits give low values 1.03 | S. cerevisiae deletion strains, locus YLR258W, strain gsy2, hits give low values 1.03 | S. cerevisiae deletion strains, locus YLR262C, strain YPT6 (second series), hits give low values 1.05 | S. cerevisiae deletion strains, locus YLR262C, strain YPT6, hits give low values 1.03 | S. cerevisiae deletion strains, locus YLR268W, strain sec22, hits give low values 1.05 | S. cerevisiae deletion strains, locus YLR320W, strain mms22, hits give low values 1.03 | S. cerevisiae deletion strains, locus YLR330W, strain CHS5, hits give low values 1.01 | S. cerevisiae deletion strains, locus YLR342W, strain FKS1 (second series), hits give low values 0.985 | S. cerevisiae deletion strains, locus YLR342W, strain FKS1, hits give low values 1.02 | S. cerevisiae deletion strains, locus YLR357W, strain rsc2, hits give low values 1.01 | S. cerevisiae deletion strains, locus YLR370C, strain arc18, hits give low values 1.01 | S. cerevisiae deletion strains, locus YLR371W, strain rom2, hits give low values 1.02 | S. cerevisiae deletion strains, locus YLR384C, strain iki3, hits give low values 1.01 | S. cerevisiae deletion strains, locus YLR418C, strain cdc73, hits give low values 1 | S. cerevisiae deletion strains, locus YML016C, strain PPZ1, hits give low values 1.01 | S. cerevisiae deletion strains, locus YML032C, strain rad52, hits give low values 1.03 | S. cerevisiae deletion strains, locus YML120C, strain ndi1, hits give low values 1.02 | S. cerevisiae deletion strains, locus YML124C, strain tub3, hits give low values 1.01 | S. cerevisiae deletion strains, locus YMR058W, strain fet3, hits give low values 1.01 | S. cerevisiae deletion strains, locus YMR078C, strain ctf18, hits give low values 1.02 | S. cerevisiae deletion strains, locus YMR125W, strain sto1, hits give low values 1.02 | S. cerevisiae deletion strains, locus YMR129W, hits give low values 1.02 | S. cerevisiae deletion strains, locus YMR205C, strain PFK2, hits give low values 1.04 | S. cerevisiae deletion strains, locus YMR223W, strain ubp8, hits give low values 0.991 | S. cerevisiae deletion strains, locus YMR231W, strain pep5, hits give low values 1.02 | S. cerevisiae deletion strains, locus YMR263W, strain SAP30, hits give low values 1.01 | S. cerevisiae deletion strains, locus YMR307W, strain GAS1, hits give low values 0.906 | S. cerevisiae deletion strains, locus YNL067W, strain RPL9B, hits give low values 1.01 | S. cerevisiae deletion strains, locus YNL071W, strain lat1, hits give low values 1.02 | S. cerevisiae deletion strains, locus YNL128W, strain TEP1, hits give low values 1.01 | S. cerevisiae deletion strains, locus YNL153C, strain GIM3, hits give low values 1.01 and 0.985 | S. cerevisiae deletion strains, locus YNL175C, strain NOP13, hits give low values 0.974 | S. cerevisiae deletion strains, locus YNL183C, strain NPR1, hits give low values 0.954 | S. cerevisiae deletion strains, locus YNL197C, strain WHI3, hits give low values 0.983 | S. cerevisiae deletion strains, locus YNL209W, strain ssb2, hits give low values 1.02 | S. cerevisiae deletion strains, locus YNL224C, strain SQS1, hits give low values 0.984 | S. cerevisiae deletion strains, locus YNL233W, strain BNI4, hits give low values 1.01 | S. cerevisiae deletion strains, locus YNL248C, strain rpa49, hits give low values 1.01 | S. cerevisiae deletion strains, locus YNL250W, strain rad50, hits give low values 1.02 | S. cerevisiae deletion strains, locus YNL271C, strain bni1, hits give low values 1.02 | S. cerevisiae deletion strains, locus YNL298W, strain CLA4, hits give low values 1.01 | S. cerevisiae deletion strains, locus YNL307C, strain MCK1, hits give low values 1.02 | S. cerevisiae deletion strains, locus YNL322C, strain KRE1 (second series), hits give low values 1.01 | S. cerevisiae deletion strains, locus YNL322C, strain KRE1, hits give low values 1.01 and 0.973 | S. cerevisiae deletion strains, locus YNR049C, strain mso1, hits give low values 1.01 | S. cerevisiae deletion strains, locus YNR052C, strain pop2, hits give low values 1.01 | S. cerevisiae deletion strains, locus YOL006C, strain TOP1, hits give low values 1.01 | S. cerevisiae deletion strains, locus YOL012C, strain htz1 1.06 | S. cerevisiae deletion strains, locus YOL147C, strain pex11, hits give low values 1.01 | S. cerevisiae deletion strains, locus YOR001W, strain rrp6, hits give low values 1 | S. cerevisiae deletion strains, locus YOR061W, strain CKA2, hits give low values 1 | S. cerevisiae deletion strains, locus YOR069W, strain VPS5, hits give low values 1.01 | S. cerevisiae deletion strains, locus YOR070C, strain gyp1, hits give low values 1.01 | S. cerevisiae deletion strains, locus YOR080W, strain dia2, hits give low values 1.01 | S. cerevisiae deletion strains, locus YOR083W, strain WHI5 (second series), hits give low values 0.98 | S. cerevisiae deletion strains, locus YOR083W, strain WHI5, hits give low values 1.03 | S. cerevisiae deletion strains, locus YOR106W, strain vam3, hits give low values 1.02 | S. cerevisiae deletion strains, locus YOR136W, strain idh2, hits give low values 1.01 | S. cerevisiae deletion strains, locus YOR144C, strain elg1, hits give low values 1.01 | S. cerevisiae deletion strains, locus YOR184W, strain ser1, hits give low values 1.02 | S. cerevisiae deletion strains, locus YOR231W, strain MKK1, hits give low values 0.985 | S. cerevisiae deletion strains, locus YOR265W, strain rbl2, hits give low values 1.01 | S. cerevisiae deletion strains, locus YOR270C, strain vph1, hits give low values 1.03 | S. cerevisiae deletion strains, locus YOR290C, strain snf2, hits give low values 1.03 | S. cerevisiae deletion strains, locus YOR316C, strain cot1, hits give low values 1.02 | S. cerevisiae deletion strains, locus YPL051W, strain arl3, hits give low values 1 | S. cerevisiae deletion strains, locus YPL055C, strain LGE1, hits give low values 1.01 and 0.95 | S. cerevisiae deletion strains, locus YPL078C, strain atp4, hits give low values 1.01 | S. cerevisiae deletion strains, locus YPL106C, strain sse1, hits give low values 1.03 | S. cerevisiae deletion strains, locus YPL240C, strain hsp82, hits give low values 1.02 | S. cerevisiae deletion strains, locus YPL241C, strain CIN2, hits give low values 1 | S. cerevisiae deletion strains, locus YPL256C, strain CLN2, hits give low values 0.982 | S. cerevisiae deletion strains, locus YPR119W, strain clb2, hits give low values 1.02 | S. cerevisiae deletion strains, locus YPR141C, strain kar3, hits give low values 1.01 | S. cerevisiae deletion strains, locus YPR163C, strain tif3, hits give low values 1.02 | S. cerevisiae deletion strains, locus YPR167C, strain met16, hits give low values 1.02 | S. cerevisiae deletion strains, strain wtn01, hits give low values 1.03 | S. cerevisiae strains, strain wild type, hits give low values 1.01
